KB-V1 cytotox: KB-V1 MDR subline cytotoxicity | KB-V1 MDR cells viability, CellTiter-Glo, 72 h | Potency, µM (top dose mostly 46.1 µM), most hits filed as cytotoxic | hit rate 3.4% among 400,000 | AID 1347076; further: on the % scale 0 is the no-effect control and ±100 the full control effect; nearly all actives have a fitted effect of over 60% in size
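Potencies derive from concentration-effect curves fitted to normalized luminescence (CellTiter-Glo) of KB-V1 cells treated for 72 h at 37 degrees C in phenol-red-free DMEM containing 10% FBS.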
ELG1 DNA repair: ELG1-dependent DNA repair inhibition. HEK293T ELG1-luciferase reporter, luminescence, 16 h; DNA damage induced by 5-fluorouridine. Potency, µM (highest dose often 46.1 µM), for the others: at the top dose activity change, negative = inhibition, most hits filed as inhibitors. hit rate 2.3% among 330,000. AID 504467; further: on the % scale 0 is the no-effect control and ±100 the full control effect; nearly all actives have a fitted effect of over 55% in size
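Luminescence from the luciferase reporter, measured 30 min after ONE-Glo reagent at room temperature, was the read-out. Beforehand, 2,000 cells per well were exposed for 16 hr at 37 °C to 5-fluorouridine together with compound or vehicle.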
MCF10A rerep: inducers of DNA re-replication in MCF 10A breast cells | MCF 10A DNA re-replication, Hoechst nuclear intensity, 48 h | Potency, µM (top dose mostly 46.1 µM), inactives show at the highest dose activity, positive = re-replication, usual class: activators | hit rate 2.9% among 350,000 | AID 624296; further: % of control where 0% means no effect; nearly all actives have a fitted effect of over 50% in size
KB-3-1 cytotox: KB-3-1 parental cell cytotoxicity; KB-3-1 viability, CellTiter-Glo ATP luminescence, 72 h; Potency, µM (titrated, usually from 46.1 µM), hits mostly cytotoxic; hit rate 1.4% among 400,000; further: on the % scale 0 is the no-effect control and ±100 the full control effect; nearly all actives have a fitted effect of over 60% in size
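Cytotoxicity in the drug-sensitive parental line KB-3-1 was scored as loss of CellTiter-Glo luminescence following 72 h incubation with compound. Values come from curve fitting of normalized concentration-response data.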
SW480 rerep: DNA re-replication induction in SW480 cells; SW480 DNA re-replication, Hoechst DNA content imaging, 48 h; Potency, µM (series often up to 46.1 µM), for the others: top-dose re-replication activation, most hits filed as activators; hit rate 1.8% among 340,000; AID 624297; further: % of control where 0% means no effect; nearly all actives have a fitted effect of over 55% in size
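Per well, 250 cells were exposed to pinned compound for 48 hr. Nuclear DNA was visualised with Hoechst (40 min, 37 C) and total object intensity recorded by fluorescence scanning.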
An asterisk follows results filed as active; i = inactive; u = inconclusive; x = no result given; [ ] = remark or other dose. Compounds with a hit are over-represented: about 8.1% of the library has one in this group of screens. The call rests on the fitted dose curve; in most records, active means well fitted curve in the direction sought with a large enough effect; inconclusive means small, poorly fitted or top-dose-only effect, or another doubt; inactive means no such curve, though single readings can be large; an effect the other way counts as inactive or inconclusive. Potency means the concentration at half of the fitted maximal effect.

SMILES	KB-V1 cytotox	ELG1 DNA repair	MCF10A rerep	KB-3-1 cytotox	SW480 rerep
CCOC(=O)/C=c1/s/c(=C/c2ccccc2OC)c(=O)n1CC(=O)N1CCOCC1	u	x	16.0%	i	-1.7%
COc1ccc(C(=O)/C=C/c2ccccc2F)c(OC(=O)c2ccc([N+](=O)[O-])cc2)c1	u	u	14.6µM*	u	u
CCC(=O)N1CCN(c2nc(CC)nc3sc4c(c23)CCCC4)CC1	u	u	12.5%	i	2.3%
Cc1cc(N2CCCCC2)nc2ccc(NC(=O)/C=C/c3ccc(OCCC(C)C)cc3)cc12	i	x	x	i	x
O=C(NCC1CCCO1)C(c1cccs1)N(Cc1ccccc1)C(=O)c1ccc(-c2ccccc2)[nH]1 (stereo not drawn)	3.66µM*	u	26.1%	i	24.7%
O=c1c(N2CCc3ccccc3C2)csc2ccc(Br)cc12	i	x	x	i	x
N#Cc1ccc(S(=O)(=O)N2CCCCC2c2cc(C(=O)NCc3cccnc3)no2)cc1 (stereo not drawn)	i	x	x	i	x
COc1ccc(C(=O)/C=C/c2ccc(C)cc2)c(OC(=O)c2ccc([N+](=O)[O-])cc2)c1	i	u	u	u	-4.1%[9.22 µM]
Cc1cc(NC(=O)c2ccc(OCC3CCCO3)cc2)ccc1Br (stereo not drawn)	u	x	x	i	x
CCOC(=O)c1c(C)[nH]c(C(=O)N/N=C/c2cc([N+](=O)[O-])ccc2O)c1C	u	-13.1%	-1.4%	11.6µM*	6.9%
COc1ccc(S(=O)(=O)c2c(O)c(C)cc(NS(=O)(=O)c3ccc(Cl)cc3)c2C(C)C)cc1	i	x	x	i	x
CCC1CCC/C1=N\NC(=O)c1cc(C)[nH]n1 (stereo not drawn)	i	17.3%	2.91µM*	i	16.4µM*
O=C1CCCC2=C1C(c1ccc(O)c(O)c1)c1c(ccc3ncccc13)N2 (stereo not drawn)	i	u	1.4%	i	1.6%
Cn1c2c(c(=O)n(C)c1=O)C(C(F)(F)F)(C(F)(F)F)N=C(c1ccc(Cl)cc1)N2	2.31µM*	0.651µM*	u	2.31µM*	13.4%
O=C1c2c(-c3ccc(Br)cc3)noc2CCN1Cc1cn(C2CCCC2)nn1	20.6µM*	x	x	u	x
Cc1ncoc1C(=O)NC1CCCc2c1cnn2-c1cc(F)cc(F)c1 (stereo not drawn)	u	x	x	i	x
O=C1c2cccc3cc([N+](=O)[O-])cc(c23)C(=O)N1/N=C/c1ccc(O)cc1O	i	-12.9%	18.4%	i	13µM*
COc1ccc(/C=N/NC(=O)c2nc(-c3ccccc3)n(-c3ccccc3)n2)cc1	i	-23.9%	5.9%	i	-8.0%
CCOc1ccc(NC(=O)CN(C)C(=O)c2cn(-c3ccc(C)cc3)nc2-c2cccc(OC)c2)cc1OCC	5.8µM*	x	u	i	-4.6%
CCCOc1ccc2c(CC)cc(=O)oc2c1C	13µM*	u	10.1%	i	8.0%
COc1cc2nc(CSc3nc(-c4ccc(F)cc4)cs3)[nH]c(=O)c2cc1OC	u	23.1µM*	-0.7%	u	-1.1%
O=C(NN=Cc1ccc(Cl)cc1Cl)C1CC1	14.6µM*	x	5.3%	i	-4.7%
CN1CCN(C=NC2=NN(c3cccc(C(F)(F)F)c3)CC2)CC1	10.3µM*	u	6.5%	u	-2.5%
CC(=O)NS(=O)(=O)c1cccnc1Nc1cccc(Cl)c1C	i	u	-2.0%	i	0.517µM*
CCOC(=O)c1c(NC(=O)c2cc(Cl)ccc2Cl)sc2c1CCCC2	i	x	x	i	x
Cc1ccc(-c2ccnc(N3CCC(C(N)=O)CC3)n2)cc1	i	x	x	i	x
COCCOC(=O)C1=C(C)OC(N)=C(C#N)C1c1cc2cccc(C)c2nc1Cl (stereo not drawn)	i	0.5%	23.1µM*	i	4.3%
COc1cc([N+](=O)[O-])cc(/C=N/NC(=O)C(O)(c2ccccc2)c2ccccc2)c1O	i	-18.2%	u	i	u
Cc1cc(Br)ccc1NC(=O)CNC(=O)CNc1cccc([N+](=O)[O-])c1	i	-2.1%	0.5%	i	0.3%
